This note sets out measurements from PubChem BioAssay (NCATS).

Assay [1] is described as follows: qHTS profiling for inhibitors of Plasmodium falciparum proliferation (AID 504749). Also: nearly all actives have a fitted effect of over 60% in size.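 As to activity, negative = inhibition: 0% = DMSO vehicle and full inhibition = artemisinin control.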 The note with it: P. falciparum in erythrocytes, SYBR Green DNA, 72 h. A digest of the protocol:
(§1)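 P. falciparum-infected erythrocytes (0.3% parasitemia, 2.5% hematocrit) incubated with compound 72 h at 37 C, 5% CO2. Parasite DNA detected by SYBR Green after lysis, overnight at room temperature; normalised to 0.29 uM artemisinin and DMSO.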
On the technique in general: qHTS replaces the single test concentration by a dilution series.

A further assay relates to 3D7. The description is as above. The note with it: P. falciparum in erythrocytes, SYBR Green DNA, 72 h; series mostly up to 28.7 µM. A digest of the protocol:
as §1

Another assay concerns 7G8. The description is as above. To be noted: P. falciparum in erythrocytes, SYBR Green DNA, 72 h; series mostly up to 28.7 µM. A digest of the protocol:
as §1

Another assay relates to AA1029. The description is as above. The note with it: P. falciparum in erythrocytes, SYBR Green DNA, 72 h; series mostly up to 28.7 µM. A digest of the protocol: as §1
In a further assay the test system is AS120. The description is as above. The note with it: P. falciparum in erythrocytes, SYBR Green DNA, 72 h; series mostly up to 28.7 µM. A digest of the protocol:
as §1

The next assay deals with ATS189. The assay is described as above. To be noted: P. falciparum in erythrocytes, SYBR Green DNA, 72 h; series mostly up to 28.7 µM. A digest of the protocol:
as §1

The next assay concerns ATS95. Described as above. The note with it: P. falciparum in erythrocytes, SYBR Green DNA, 72 h; series mostly up to 28.7 µM. A digest of the protocol:
as §1

A further assay has as its system C2A. Described as above. The note with it: P. falciparum in erythrocytes, SYBR Green DNA, 72 h; series mostly up to 28.7 µM. A digest of the protocol:
as §1

The subject of the next assay is CP185. The assay is described as above. To be noted: P. falciparum in erythrocytes, SYBR Green DNA, 72 h; series mostly up to 28.7 µM. A digest of the protocol: as §1
The test system of the next assay is CP191. The description is as above. The note with it: P. falciparum in erythrocytes, SYBR Green DNA, 72 h; series mostly up to 28.7 µM. A digest of the protocol:
as §1

In another assay the test system is CP192. The assay is described as above. The note with it: P. falciparum in erythrocytes, SYBR Green DNA, 72 h; series mostly up to 28.7 µM. A digest of the protocol:
as §1

Setting [2] is: at 28.7 µM (top of the series), parasite line A.
Setting [3] is: at 28.7 µM (top of the series), parasite line B.

Each structure is given as a SMILES string. Inconclusive results are not listed. Values without a mark were called inactive. Active and inactive are the calls of the source. Calls follow the shape of the dose curve; as a rule, active = well fitted inhibition curve with a large enough effect; inconclusive = small, poorly fitted or top-dose-only effect; inactive = flat fitted curve, though single readings scatter.
Potency is read from the fitted curve at half-maximal effect.

As to `CN(Cc1ccccc1)Cc1ccccc1`, the results for the activity, negative = inhibition in assay [1] (setting [2]) and in [1] (setting [3]) were 9.08% and -0.726%, respectively. Further, the Potency result in the assay on 3D7, in the assay on 7G8, in the assay with AA1029, in the assay with AS120, with ATS189 and in the assay on ATS95 was “inactive” in each case. Moreover, the Potency result in the assay with C2A, in the assay with CP185, in the assay on CP191 and in the assay on CP192 was “inactive” throughout.
As to `FCOC(C(F)(F)F)C(F)(F)F`, the activity, negative = inhibition in assay [1] (setting [2]) was 11.2%; in [1] (setting [3]), -2.57%. In addition, the Potency entry in the assay on 3D7, with 7G8, in the assay with AA1029, with AS120, with ATS189 and in the assay on ATS95 was “inactive” each time. For the same molecule, the Potency result in the assay with C2A, with CP185, in the assay on CP191 and in the assay on CP192 was “inactive” in each case.
For the molecule `C[Se]CC[C@H](N)C(=O)O`, the figures for the activity, negative = inhibition in assay [1] (setting [2]) and in [1] (setting [3]) were 7.69% and 13.1%, respectively. Also, the Potency result in the assay with 3D7, with 7G8, with AA1029, with AS120, in the assay with ATS189 and in the assay on ATS95 was “inactive” throughout. Also, the Potency entry in the assay on C2A, in the assay with CP185, in the assay with CP191 and in the assay on CP192 was “inactive” each time.
For `Nc1ncnc2c1ncn2CCOCP(=O)(O)O`, the activity, negative = inhibition in [1] (setting [2]) is 14.6%; in assay [1] (setting [3]), 5.72%. The Potency result with 3D7, in the assay with 7G8, with AA1029, with AS120, in the assay on ATS189 and with ATS95 was “inactive” throughout. Besides, the Potency entry in the assay on C2A, in the assay with CP185, with CP191 and with CP192 was “inactive” in each case.
As for `CC1=CC(=C(c2ccc(N)cc2)c2ccc(N)cc2)C=CC1=N`, the Potency in assay [1] (parasite line A) was 1410 nM (active); in [1] (parasite line B), 1260 nM (active); in the assay on 3D7 it was 891 nM (active); in the assay on 7G8, 5010 nM (active); in the assay with AA1029 it was 2240 nM (active); in the assay on AS120 it was 2240 nM (active). Besides, the Potency is 2820 nM (active) in the assay with ATS189; 2820 nM (active) with ATS95; 631 nM (active) in the assay with C2A; 3980 nM (active) in the assay with CP185; 1780 nM (active) in the assay on CP191; 4260 nM (active) in the assay with CP192.
For `CCCCC(CC)CCC(CC(C)C)OS(=O)(=O)O` (stereo not given), the activity, negative = inhibition in [1] (setting [2]) is -0.0494%; in [1] (setting [3]), 5.85%. Moreover, the Potency entry with 3D7, with 7G8, in the assay on AA1029, in the assay on AS120, in the assay on ATS189 and with ATS95 was “inactive” in each case. Besides, the Potency result with C2A, in the assay on CP185, with CP191 and in the assay on CP192 was “inactive” throughout.
With `CCCCCCCCCCCCCC(=O)OCC(COP(=O)([O-])OCC[N+](C)(C)C)OC(=O)CCCCCCCCCCCCC` (stereo not given), the activity, negative = inhibition in [1] (setting [2]) was 4.09%; in assay [1] (setting [3]), -2.15%. For the same molecule, the Potency entry in the assay on 3D7, in the assay with 7G8, in the assay on AA1029, in the assay with AS120, in the assay on ATS189 and in the assay on ATS95 was “inactive” in each case. Also, the Potency entry in the assay on C2A, in the assay on CP185, in the assay on CP191 and in the assay with CP192 was “inactive” throughout.
`OCl`: the activity, negative = inhibition was 10.5% in [1] (setting [2]) and 2% in assay [1] (setting [3]). The Potency result in the assay on 3D7, in the assay on 7G8, with AA1029, in the assay on AS120, in the assay with ATS189 and with ATS95 was “inactive” throughout. In addition, the Potency entry with C2A, with CP185, in the assay on CP191 and with CP192 was “inactive” in each case.
Regarding `CN1c2c(nc(N)[nH]c2=O)NCC1CNc1ccc(C(=O)NC(CCC(=O)O)C(=O)O)cc1` (stereo not given), the activity, negative = inhibition in assay [1] (setting [2]) was 2.92%; in assay [1] (setting [3]), -8.81%. Besides, the Potency result in the assay on 3D7, in the assay on 7G8, in the assay with AA1029, with AS120, in the assay on ATS189 and in the assay on ATS95 was “inactive” throughout. The Potency result in the assay with C2A, in the assay on CP185, in the assay on CP191 and with CP192 was “inactive” in each case.
`CC12CCC(C[N+](C)(CCC[N+](C)(C)C)C1)C2(C)C` (stereo not given): the activity, negative = inhibition in [1] (setting [2]) is 7.03%; in [1] (setting [3]), 18.6%. Besides, the Potency result in the assay on 3D7, in the assay on 7G8, with AA1029, with AS120, with ATS189 and in the assay with ATS95 was “inactive” each time. For the same molecule, the Potency result in the assay on C2A, in the assay with CP185, in the assay on CP191 and in the assay on CP192 was “inactive” in each case.
Consider `O=P(O)(O)CP(=O)(O)O`, for which the activity, negative = inhibition is 11.8% in assay [1] (setting [2]) and 12.6% in assay [1] (setting [3]). The Potency result in the assay on 3D7, in the assay on 7G8, in the assay with AA1029, in the assay with AS120, with ATS189 and in the assay with ATS95 was “inactive” throughout. Also, the Potency entry in the assay on C2A and with CP192 was “inactive” each time.
With `CN(C)CCCSc1ccccc1NC(=O)/C=C/c1ccccc1`, the activity, negative = inhibition in assay [1] (setting [2]) is 13.3%; in assay [1] (setting [3]), 3.42%. In addition, the Potency result with 3D7, in the assay with 7G8, in the assay on AS120, in the assay with ATS189, in the assay on ATS95 and in the assay with C2A was “inactive” throughout. Also, the Potency result in the assay with CP185, in the assay with CP191 and in the assay with CP192 was “inactive” in each case.
Regarding `CC(CC=O)CCCC(C)(C)O` (stereo not given), the activity, negative = inhibition in [1] (setting [2]) is 15.9%; in assay [1] (setting [3]) it was 2.33%. Besides, the Potency entry in the assay on 3D7, in the assay with 7G8, in the assay with AA1029, with AS120, in the assay on ATS189 and with ATS95 was “inactive” throughout. Also, the Potency result in the assay with C2A, in the assay with CP185, with CP191 and in the assay on CP192 was “inactive” each time.
With `CC(C)(C)CC(C)(C)c1cc(Cc2cc(C(C)(C)CC(C)(C)C)cc(-n3nc4ccccc4n3)c2O)c(O)c(-n2nc3ccccc3n2)c1`, the figures for the activity, negative = inhibition in assay [1] (setting [2]) and in assay [1] (setting [3]) were 10.8% and 2.7%, respectively. Besides, the Potency result with 3D7, in the assay on 7G8, with AA1029, in the assay on AS120, with ATS189 and with ATS95 was “inactive” in each case. Further, the Potency result in the assay on C2A, in the assay on CP185, in the assay with CP191 and in the assay with CP192 was “inactive” each time.
Take `CN(CCO)CC(O)Cn1cnc2c1c(=O)n(C)c(=O)n2C` (stereo not given) (tested in a mixture with another compound): the figures for the activity, negative = inhibition in [1] (setting [2]) and in [1] (setting [3]) were 12.7% and 12.8%, respectively. Moreover, the Potency result with 3D7, with 7G8, with AA1029, in the assay with AS120, in the assay with ATS189 and in the assay on ATS95 was “inactive” each time. Moreover, the Potency result with C2A, in the assay on CP185, in the assay on CP191 and with CP192 was “inactive” each time.
Take `CCCOc1cc(N)ccc1C(=O)OCCN(CC)CC`: the activity, negative = inhibition was -3.32% in [1] (at 12.8 µM (top of the series), parasite line A) and 4.44% in assay [1] (at 12.8 µM (top of the series), parasite line B). The Potency entry in the assay on 3D7, in the assay on 7G8, in the assay on AA1029, in the assay on AS120, in the assay with ATS189 and with ATS95 was “inactive” throughout. Besides, the Potency result in the assay on C2A, in the assay on CP185, in the assay with CP191 and in the assay with CP192 was “inactive” throughout.
Take `CCC(Cc1c(I)cc(I)c(O)c1I)C(=O)O` (stereo not given): the activity, negative = inhibition in assay [1] (setting [2]) is 0.0242%; in assay [1] (setting [3]), -1.87%. Besides, the Potency entry with 3D7, in the assay with 7G8, with AA1029, with AS120, in the assay on ATS189 and in the assay with ATS95 was “inactive” each time. Further, the Potency entry in the assay with C2A, in the assay on CP185, in the assay with CP191 and in the assay on CP192 was “inactive” each time.
As for `CN1CCC(OC(=O)C(Oc2ccc(Cl)cc2)Oc2ccc(Cl)cc2)CC1`, the activity, negative = inhibition was 7.76% in assay [1] (setting [2]) and -8.26% in [1] (setting [3]). In addition, the Potency result with 3D7, in the assay with 7G8, in the assay on AA1029, in the assay on AS120, with ATS189 and with ATS95 was “inactive” throughout. Moreover, the Potency entry with C2A, with CP185, in the assay on CP191 and with CP192 was “inactive” throughout.
Take `CC1CC(O)CC(C)(C)C1` (stereo not given): the activity, negative = inhibition in [1] (setting [2]) was -1.2%; in [1] (setting [3]), 7.51%. The Potency result in the assay on 3D7, with 7G8, with AA1029, in the assay on AS120, in the assay on ATS189 and with ATS95 was “inactive” each time. The Potency entry in the assay on C2A, in the assay with CP185, with CP191 and with CP192 was “inactive” throughout.
